HPGD inh – qHTS Assay for Inhibitors of HPGD (15-Hydroxyprostaglandin Dehydrogenase); Potency, µM, without a hit: top-dose activity change, negative = inhibition, hits mostly inhibitors; 150,000 compounds, 4.3% hits; purified HPGD, NADH fluorescence kinetic, PGE2 substrate; 15-hydroxyprostaglandin dehydrogenase [NAD(+)] (Homo sapiens), P15428; further: potency means the concentration at half of the fitted maximal effect
Target sequence (P15428 whole entry, looked up): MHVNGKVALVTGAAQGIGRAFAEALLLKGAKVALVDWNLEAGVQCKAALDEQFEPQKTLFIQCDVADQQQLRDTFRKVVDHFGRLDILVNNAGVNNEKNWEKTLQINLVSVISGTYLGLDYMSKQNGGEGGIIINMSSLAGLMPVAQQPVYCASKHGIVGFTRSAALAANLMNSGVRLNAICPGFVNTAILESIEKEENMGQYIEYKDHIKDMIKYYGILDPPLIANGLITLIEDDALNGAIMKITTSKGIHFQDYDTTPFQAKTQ
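20 nM HPGD preincubated 15 min at room temperature with compound in 50 mM Tris-HCl pH 8, 0.01% Tween 20. Started with 1 mM NAD+ and 30 uM prostaglandin E2; NADH fluorescence (360/450 nm) read 5 times over 30-s intervals, last minus first.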
ALDH1A1 block – qHTS Assay for Inhibitors of Aldehyde Dehydrogenase 1 (ALDH1A1) | 220,000 compounds, 7.3% hits | Aldehyde dehydrogenase 1A1 (Homo sapiens), P00352 | Potency, µM (titrated, usually from 75.3 µM), for inactives: at the top dose activity, negative = inhibition, usual class: inhibitors | Purified ALDH1A1, NADH fluorescence, propionaldehyde substrate | AID 1030, 2008;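 further: potency means the concentration at half of the fitted maximal effect; plate controls were no enzyme wells and a reference inhibitor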
PNC inhibitor – High Content Assay for Compounds that inhibit the Assembly of the Perinucleolar Compartment. PC3M PTB-GFP, PNC prevalence imaging, 16 h; hits give low values. activity change (PNC), negative = inhibition, % at 10 µM. 140,000 compounds, 3.1% hits;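 active means readout at or below -70, meaning at least 70% loss of cells showing the perinucleolar compartment, a nuclear body marking cancer cells; inconclusive means readout between -30 and a set limit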;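 further: plate controls were DMSO wells for no effect and camptothecin positive control wells for full effect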
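Read-out is percentage of cells bearing a perinucleolar compartment, from automated 20x imaging of fixed, Hoechst-stained PC3M PTB-GFP cells. Cells were seeded 4 h, then exposed 16 h to compound (23 nl of library stock) in duplicate plates.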
* hit, by the source's call; ? = inconclusive; . = no result given; [ ] = dose if it differs, or a comment. Shown are actives, neighbours in structure and some others; about 11% of the full set was active somewhere. Unless noted, the call rests on the fitted dose curve; in most records, active means well fitted inhibition curve with a large enough effect (not every such curve was filed as active); inconclusive means small, poorly fitted or top-dose-only effect, or another doubt; inactive means no such curve, though single readings can be large or run the other way. Unless noted, on the % scale 0 is the no-effect control and ±100 the full control effect.

SMILES	HPGD inh	ALDH1A1 block	PNC inhibitor
CC12CN3CC(C)(CN(C1)C3c1ccc(F)cc1)C2 (stereo unspecified)	.	6.5%	.
CC(=O)Nc1c(I)c(C(=O)N[C@H]2[C@@H](O)[C@H](O)[C@H](CO)O[C@@H]2O)c(I)c(N(C)C(C)=O)c1I	0.6%	10.9%[20.9 µM]	.
CCCCCn1c(=O)c2ccccc2n2c(CCl)nnc12	.	25.1µM*	.
Cc1ccc(C)c(N2CN(Cc3ccco3)CNC2=S)c1	-11.8%	18.9%	-16.8
CC(=O)Nc1cccc(C(=O)/C=C/c2ccc(C)cc2)c1	-5.9%	-2.3%	?
CCOC(=O)c1cnc2c(-c3cccc(Br)c3)cnn2c1C	.	5.6%	2.6
COC1=C/C(=C/c2c(N)n3nc(-c4ccc(C)cc4)sc3nc2=O)C=CC1=O	.	1.12µM*	.
CCOC(=O)N/N=C(C)/C=C/c1ccco1	-16.0%	10µM*	-8.0
CSc1ccc(S(=O)(=O)NCCSc2ccccn2)cc1	-7.0%	-6.9%	28.1
C/C=C1\C(OC2OC(CO)C(O)C(O)C2O)OC=C(C(=O)OC)C1CC(=O)OCC1C(C)C(OC(=O)CC2C(C(=O)OC)=COC(OC3OC(CO)C(O)C(O)C3O)/C2=C\C)CC1C(CO)CO (stereo unspecified)	.	-12.1%	.
O=C(O)CC(SCC(=O)Nc1ccc(S(=O)(=O)N2CCCC2)cc1)C(=O)O (stereo unspecified)	.	8.91µM*	.
CCOc1ncccc1C(=O)Nc1ccc(F)cc1	.	8.6%	.
CN(C)S(=O)(=O)Oc1cccc(C(=O)Nc2cccc(Cl)c2)c1	-21.6%	0.794µM*	25.8
CCC(C)NC(=O)COc1ccc(OCc2ccccc2)cc1 (stereo unspecified)	.	-1.5%	.
Cn1c(SCC(=O)N2CCN(c3ccccc3)CC2)nnc1-c1ccccc1	-1.2%	7.94µM*	15.0
CCN(CC)C(=O)CSc1nc2ccc(NC(=O)CSc3nnc(COc4ccccc4C)n3C)cc2s1	20µM*	?	61.4
COC(=O)c1ccc(CSc2nnnn2-c2ccccc2)o1	-21.1%	7.08µM*	-14.2
COc1ccc(NC(=O)Cn2c(=O)n(CC(=O)NCc3ccco3)c(=O)c3ccccc32)cc1OC	-5.3%	8.6%	-10.8
Cc1ccc(-c2n[nH]c(=S)n2Cc2ccccc2)cc1	?	?	-20.2
Cc1ccc(N(C(=O)c2csnn2)C(C(=O)NC(C)(C)C)c2ccncc2)cc1 (stereo unspecified)	-2.4%	0.3%	19.6
O=C(NC1(O)C(=O)c2ccccc2C1=O)c1ccccc1	-4.4%	1.41µM*	15.4
S=C1NC=NC2N=CNC12 (stereo unspecified)	?	2.24µM*	.
Cc1cc(=O)cc(C)n1-c1ccc(Cl)cc1	.	5.2%	.
CC(NC(=O)C1(c2cccs2)CCOCC1)c1ccccc1 (stereo unspecified)	-5.2%	9.1%	-10.3
CC(C)c1nnc(NC(=O)C2CCCO2)s1 (stereo unspecified)	.	3.77µM*	.
SMILES	HPGD inh	ALDH1A1 block	PNC inhibitor
O=C(Nc1ccccc1Cl)c1cc(S(=O)(=O)N2CCCCC2)ccc1N1CCOCC1	-21.4%	-4.3%	25.1
CCOc1ccc(OCC)c(S(=O)(=O)NNC(=O)c2c(C)nc3ccccn23)c1	1.9%	?	-10.8
Cc1cccnc1CN1CCN(C(=O)CCc2nnc(CCc3ccccc3)o2)CC1	.	3.5%	.
CC(C)(C)NC(=O)COC(=O)CCC(=O)c1cccs1	.	-0.8%	.
NC(=O)c1cc[n+](CC(=O)c2ccc(NC(=O)c3ccccc3)cc2)cc1	.	4.47µM*	.
CC(OC(=O)c1ccncc1)C(=O)NC1CCCC1 (stereo unspecified)	.	4.9%	.
O=C(N/N=C/c1ccc(O)cc1)c1nc(-c2ccccc2)n(-c2ccccc2)n1	-6.0%	2.1%	-100.1*
O=C(O)c1ccc2c(c1)ncn2C1CCCCC1	-11.4%	-3.7%	?
COc1ccccc1NS(=O)(=O)c1ccc(NC(=O)c2nc3nc(C)cc(C(F)F)n3n2)cc1	?	9.6%	16.8
O=C1CCC([N+](=O)[O-])C(c2cc3c(cc2Cl)OCO3)N1 (stereo unspecified)	.	5.9%	.
CCCOC(=O)c1c(-c2ccccc2)nc(CC)c(C(=O)SCC)c1CCC	3.6%	-7.3%	.
CCOc1cc(/C=C/C(=O)Nc2ccc(C(=O)NCCN(CC)CC)cc2)ccc1OCC(C)C	.	-4.4%	.
CC1(CCc2ccccc2)NC(=S)N(c2ccc(Cl)cc2)N1 (stereo unspecified)	1µM*	7.08µM*	-5.2
CN(Cc1cccc(F)c1)C(=O)c1ccc(S(=O)(=O)C(F)F)cc1	31.6µM*	?	34.5
Cc1cc(C(=O)CN2C(=O)CCC2=O)c(C)n1Cc1ccccc1	-9.8%	7.08µM*	-1.5
N/C(=N\OC(=O)COc1ccc(Br)cc1)c1ccncc1	-8.5%	6.5%	-102.2*
Cc1csc(C(C)N(C)C(=O)CCc2nnc(CCc3ccccc3)o2)n1 (stereo unspecified)	.	-0.8%	.
Cn1c(=O)[nH]c(=O)c2c1nc(N1CCCCC1)n2CCCSc1nc2ccccc2s1	15.8µM*	?	130.8
O=C(O)c1ccccc1C(=O)Nc1n[nH]c(=S)s1	8.91µM*	6.31µM*	4.9
N=C1C(c2ccc(Br)cc2)=C(O)C2CCc3ccccc3N12 (stereo unspecified)	-8.7%	-4.9%	8.5
Cc1ccccc1N1CC(=O)N(c2ccccc2C)CC1=O	-5.2%	4.8%	6.7
CC12CCC(=O)N1C(C(=O)OCC(=O)Nc1cc(S(=O)(=O)N3CCCCC3)ccc1Cl)CS2 (stereo unspecified)	-8.3%	8.4%	29.0
CCC1COC(c2cccn2Cc2ccccc2Cl)=N1 (stereo unspecified)	.	-8.8%	.
Cc1nnc(SCc2nnc(-c3cccs3)o2)s1	.	-7.8%	.
Cc1nc2nc(SCC(=O)NCCN3CCOCC3)nn2c(C)c1Cc1ccccc1	-26.1%	-9.8%	-0.4

Compound activity deposited in PubChem by National Center for Advancing Translational Sciences (NCATS).
